Screening results deposited in PubChem by National Center for Advancing Translational Sciences (NCATS).
Shown are actives, neighbours in structure and some others; about 3.8% of the full set was active somewhere.
ELG1 DNA repair – blocks ELG1-dependent DNA repair in HEK293T cells | AID 504467 | HEK293T ELG1-luciferase reporter, luminescence, 16 h; DNA damage induced by 5-fluorouridine | Potency, µM (titrated, usually from 46.1 µM), usual class: inhibitors | 2.3% of 330,000 active; further: nearly all actives have a fitted effect of over 55% in size
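5-Fluorouridine DNA damage + compound/DMSO, 2,000 cells/well, 16 h, 37 °C/5% CO2. ONE-Glo, 30 min RT, luminescence. Readout = decrease in reporter signal.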
Nrf2 block – Nrf2 pathway inhibition | A549 ARE-Fluc reporter, luciferase luminescence, 18-24 h | Potency, µM (doses to about 46 µM), hits mostly inhibitors | 2.1% of 360,000 active | AID 504444; further: nearly all actives have a fitted effect of over 60% in size
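Concentration-response testing used A549 ARE_Fluc cells at 5000 cells/well. Following an 18-24 h compound incubation, viability was read by fluorescence (Ex 405/Em 525) and luciferase output by luminescence.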
A549 tox – kills or reduces viability of A549 cells in Nrf2 counter-screen; 0.16% of 390,000 active; Potency, µM (doses to about 46 µM), hits mostly inhibitors; A549 ARE-Fluc cells, CellTiter-Fluor viability, 18-24 h
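A549 ARE-Fluc cells in 5% FBS OPTI-MEM, 5000 cells/well, rested 2 h then exposed to compounds in concentration-response for 18-24 h at 37 °C. Viability by CellTiter-Fluor fluorescence (Ex 405/Em 525) after 30 min; luciferase luminescence (BugLite, 15 min, RT) read afterwards.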
Nrf2 activator – activators of Nrf2 (ARE) signaling; Potency, µM (top dose mostly 46.1 µM), most hits filed as activators; AREc32 ARE-luciferase reporter (MCF7-derived line), luminescence, 24 h; 0.31% of 410,000 active; further: nearly all actives have a fitted effect of over 65% in size
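ARE activation measured as luciferase luminescence (Steady-Glo, 30 min RT) in AREc32_Fluc cells after 24 hr compound exposure at 37 deg C, 5% CO2; cells seeded overnight at 1000/well in OPTI-MEM, 5% FBS.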
mIDH1 inhibitor – blocks human mutant IDH1 R132H enzyme | IDH1-R132H enzyme, NADPH consumption, diaphorase/resazurin fluorescence | O75874 | Potency, µM (titrated, usually from 76.6 µM), actives largely listed as inhibitors | 0.093% of 390,000 active; further: nearly all actives have a fitted effect of over 65% in size
Target sequence (O75874 whole entry R132H, stated change not applied): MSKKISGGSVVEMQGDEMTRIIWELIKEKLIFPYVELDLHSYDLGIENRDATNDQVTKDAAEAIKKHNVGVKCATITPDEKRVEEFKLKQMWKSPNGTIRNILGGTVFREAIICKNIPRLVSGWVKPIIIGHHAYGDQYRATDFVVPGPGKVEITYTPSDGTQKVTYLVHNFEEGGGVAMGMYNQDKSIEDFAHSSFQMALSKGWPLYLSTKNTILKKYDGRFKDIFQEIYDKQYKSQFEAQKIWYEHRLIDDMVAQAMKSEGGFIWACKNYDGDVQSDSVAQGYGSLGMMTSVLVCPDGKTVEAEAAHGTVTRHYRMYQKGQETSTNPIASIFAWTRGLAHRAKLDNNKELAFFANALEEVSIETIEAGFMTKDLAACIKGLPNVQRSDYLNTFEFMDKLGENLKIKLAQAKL
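IDH1-R132H (0.5 ug/mL) preincubated 30 min with compound, then NADPH (0.016 mM) and alpha-KG (2 mM) added; 80 min at RT, pH 7.5. Remaining NADPH coupled via diaphorase/resazurin to fluorescence (540/590 nm); concentration-response curves normalized to no-enzyme control.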
Each line names hits and unclear results; the compound was inactive in the other large screens. The call rests on the fitted dose curve; in most records, active means well fitted curve in the direction sought with a large enough effect; inconclusive means small, poorly fitted or top-dose-only effect, or another doubt; inactive means no such curve, though single readings can be large; an effect the other way counts as inactive or inconclusive.

COc1ccc(Nc2ccncc2[N+](=O)[O-])cc1	ELG1 DNA repair 5.8µM
Clc1ccc2c(NCc3ccco3)ncnc2c1	Nrf2 block inconclusive, Nrf2 activator inconclusive
CCCSC1=C(C#N)C(c2ccc(OC)cc2)C2=C(CC(C)(C)CC2=O)N1 (stereo not drawn)	Nrf2 block 23.1µM
COc1ccc(-c2nc(NC(=O)C3CC(=O)N(Cc4ccco4)C3)sc2C)cc1 (stereo not drawn)	Nrf2 block 23µM, A549 tox inconclusive
CCc1nc2ccc(C(=O)NCCN3CCOCC3)cn2c1N(C)Cc1ccc(OC)cc1	none (no result: ELG1 DNA repair, Nrf2 block, A549 tox, mIDH1 inhibitor)
O=C(Nc1cccn(Cc2c(Cl)cccc2Cl)c1=O)c1ccc(Cl)cc1Cl	Nrf2 block inconclusive, A549 tox inconclusive
O=C(Cn1nc(C(F)(F)F)c2c1CCCC2)Nc1ccc(F)c(Cl)c1	Nrf2 block inconclusive (no result: ELG1 DNA repair)
CCOC(=O)c1c(C)oc2ccc(N(C(=O)c3ccncc3)S(=O)(=O)c3ccc(F)cc3)cc12	Nrf2 block inconclusive (no result: ELG1 DNA repair)
CCN(CC)S(=O)(=O)c1ccc2[nH]c(=O)cc(C(=O)Nc3ccc(C)c(S(=O)(=O)N(CC)CC)c3)c2c1	ELG1 DNA repair 18.4µM
CSc1cccc(NC(=O)C2CCN(S(=O)(=O)c3ccc(F)cc3)CC2)c1	Nrf2 block 15µM (no result: ELG1 DNA repair)
CC(C)c1ccccc1NC(=O)COC(=O)CCN1C(=O)/C(=C\C=C\c2ccccc2)SC1=S	Nrf2 block 10µM, A549 tox inconclusive
Cc1cccc(C)c1NC(=O)Cn1c(=O)n(Cc2ccc(C(=O)NCc3ccco3)cc2)c(=O)c2sccc21	Nrf2 block 18µM (no result: ELG1 DNA repair, mIDH1 inhibitor)
COc1cccc(-c2cc(C(=O)Nc3ccc(F)cc3)[nH]n2)c1	Nrf2 block 2.6µM (no result: ELG1 DNA repair)
O=C1CCc2cc(Cl)c(S(=O)(=O)Nc3ccc(Cl)c(Cl)c3)cc2N1	none (no result: ELG1 DNA repair, Nrf2 activator, mIDH1 inhibitor)
N#Cc1c(NCCN)nc(NCc2ccccc2)c2c1CCN(Cc1ccccc1)C2	ELG1 DNA repair 13µM
CN(C(=O)c1ccc(NC(=O)Cc2ccc(NC(=O)C3CCCN(C(=O)CCc4ccccc4)C3)cc2)cc1)C1CC1 (stereo not drawn)	Nrf2 block 12µM
Cc1ccc(S(=O)(=O)N(C)S(=O)(=O)c2ccc(C)cc2)cc1	Nrf2 block 23µM
COc1ccc(-c2nn3c(-c4cc(-c5ccccc5)n[nH]4)nnc3s2)cc1OC	none (no result: ELG1 DNA repair, Nrf2 activator, mIDH1 inhibitor)
CC(C)(C(=O)N1CCC1(C)C(=O)NS(=O)(=O)c1cccc(C#N)c1)c1ccccc1 (stereo not drawn)	none (no result: ELG1 DNA repair, Nrf2 block, A549 tox, mIDH1 inhibitor)
Cc1ccc(NC(=O)CSc2nn(-c3ccc(Cl)cc3)c(=S)s2)cc1S(=O)(=O)N(C)C	ELG1 DNA repair 15µM, Nrf2 block inconclusive
O=[N+]([O-])c1cc2cccnc2c2ncccc12	ELG1 DNA repair 7.3µM
Cc1ccc(CCNC(=O)C2CCN(S(=O)(=O)c3ccc4c(c3)NC(=O)C(C)S4)CC2)cc1 (stereo not drawn)	ELG1 DNA repair inconclusive, Nrf2 block 16µM
Cc1cc2[nH]c3c4ccccc4nc(C)c3c2cc1C	Nrf2 block inconclusive, A549 tox inconclusive (no result: ELG1 DNA repair)
Cc1cc(Cl)ccc1OCCCC(=O)OCC(=O)Nc1cccc(S(N)(=O)=O)c1	none
CC1CC2C3CCC4=CC(=O)C=CC4(C)C3(F)C(O)CC2(C)C1(O)C(=O)CO (stereo not drawn)	Nrf2 block inconclusive
O=C(C1CCN(S(=O)(=O)c2cccnc2)CC1)N1CCN(c2ccc(Cl)cc2)CC1	ELG1 DNA repair 2.9µM, Nrf2 block inconclusive
CCCCNC(=O)c1cn(CC)c2cc(N3CCN(C)CC3)c(F)cc2c1=O	none
Cc1ccc(S(=O)(=O)CCSc2n[nH]c(=O)n2-c2ccccc2)cc1	Nrf2 block inconclusive, Nrf2 activator inconclusive
CCn1c(C)c(C2N3CC4(C)CN2CC(CC)(C3)C4=O)c2ccccc21 (stereo not drawn)	none (no result: ELG1 DNA repair)
COc1ccc(-c2nc(CCNC(=O)c3cccs3)cs2)cc1	ELG1 DNA repair 21µM, Nrf2 block inconclusive
CCN(CC)CCOc1ccc2c(c1)C(=NO)c1cc(OCCN(CC)CC)ccc1-2	ELG1 DNA repair inconclusive, Nrf2 block inconclusive, A549 tox 8.2µM
COc1nnc(-c2ccc(C)c(S(=O)(=O)NC(C)C)c2)c2ccccc12	none
FC(F)(F)c1nc(-c2ccncc2)ncc1-c1nnnn1-c1ccccc1	none
O=C(NCc1cccnc1)c1ccc(S(=O)(=O)N2CCCCC2)cc1	Nrf2 block inconclusive
Cc1cccc2c1-c1sc(C(=O)NCCCN3CCN(c4ccccc4F)CC3)cc1CO2	Nrf2 block inconclusive (no result: ELG1 DNA repair)
